What all share (experiment): yeast three-hybrid, YBZ-1, SC-Leu-His + 0.5 mM 3-AT, 4 days
Holding throughout (conditions): tags: N-Gal4 AD-HA kept; label: inside an RPR1-promoter hybrid RNA with tandem MS2 sites; ssRNA

In one test the target is PUM1 PUF domain R3-GPD (Homo sapiens, UniProt Q14671 828-1176, C935G;R936P;Q939D). The gist of the method:
(§1)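 The interaction score is the logarithmic change in variant frequency from input to selection. It uses log2, with a pseudocount of 1 for absent variants, and frequencies came from PCR-amplified, Illumina-sequenced repeat regions. The libraries were Pumilio-1 PUF domains randomized at the three base-contacting residues per repeat, co-expressed with matching RNA elements in strain YBZ-1 (LexA–MS2 coat fusion, HIS3 reporter). Plating lasted four days on SC-Leu (input) or SC-Leu-His + 0.5 mM 3-AT (selection).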

The target of another test is PUM1 PUF domain R3-SCR (Homo sapiens, UniProt Q14671 828-1176, C935S;R936C;Q939R). A digest of the protocol: as §1
In a further test the target is T1, PUM1 PUF domain R6-MHR (Homo sapiens, UniProt Q14671 828-1176, N1043M;Y1044H;Q1047R).
T1 sequence: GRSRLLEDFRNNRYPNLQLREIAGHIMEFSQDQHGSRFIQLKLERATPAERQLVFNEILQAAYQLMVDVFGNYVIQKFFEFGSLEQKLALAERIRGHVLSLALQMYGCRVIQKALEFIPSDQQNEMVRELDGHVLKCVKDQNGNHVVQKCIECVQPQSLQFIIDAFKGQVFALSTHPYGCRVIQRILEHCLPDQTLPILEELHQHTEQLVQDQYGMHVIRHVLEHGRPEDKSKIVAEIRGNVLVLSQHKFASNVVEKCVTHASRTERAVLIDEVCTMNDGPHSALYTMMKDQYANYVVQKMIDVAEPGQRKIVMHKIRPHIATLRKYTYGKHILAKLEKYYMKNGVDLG
The gist of the method:
as §1

A further test concerns the target PUM1 PUF domain R5-RFQ (Homo sapiens, UniProt Q14671 828-1176, C1007R;R1008F). A digest of the protocol: as §1
The target of the next test is PUM1 PUF domain R3-VRA (Homo sapiens, UniProt Q14671 828-1176, C935V;Q939A). A digest of the protocol:
as §1

The target of another test is PUM1 PUF domain R5-DHC (Homo sapiens, UniProt Q14671 828-1176, C1007D;R1008H;Q1011C). A digest of the protocol:
as §1

In a further test the target is PUM1 PUF domain R4-NRN (Homo sapiens, UniProt Q14671 828-1176, H972R;Q975N). The gist of the method: as §1

The record followed here is paper PMC8384837, “Expanding the binding specificity for RNA recognition by a PUF domain”.

With “GGCUAGAACUAGUGGAUCCCCCGGCGCCCGGCGGCUCGAGCCCGGGUAAGUGUAAUUAGUCUGCAUGCCGCCGGGCGCCAUGCCUGCAGGUCGACUCUAGAAAACAUG”, the binding signal in the test with PUM1 PUF domain R3-GPD is 3.07 log2 enrichment (interaction score); in the test with PUM1 PUF domain R3-SCR, 3.35 log2 enrichment (interaction score).

As to “GGCUAGAACUAGUGGAUCCCCCGGCGCCCGGCGGCUCGAGCCCGGGUAAGUGUAAAUAGUCUGCAUGCCGCCGGGCGCCAUGCCUGCAGGUCGACUCUAGAAAACAUG”, the binding signal was 1.39 log2 enrichment (interaction score) in the test with PUM1 PUF domain R3-GPD; 5.76 log2 enrichment (interaction score) in the test with PUM1 PUF domain R6-MHR; 2.95 log2 enrichment (interaction score) with PUM1 PUF domain R5-RFQ; 3.97 log2 enrichment (interaction score) with PUM1 PUF domain R3-VRA; 2.98 log2 enrichment (interaction score) with PUM1 PUF domain R5-DHC; 2.83 log2 enrichment (interaction score) with PUM1 PUF domain R4-NRN.

“GGCUAGAACUAGUGGAUCCCCCGGCGCCCGGCGGCUCGAGCCCGGGUAAGUGUGAAUAGUCUGCAUGCCGCCGGGCGCCAUGCCUGCAGGUCGACUCUAGAAAACAUG”: in the test with PUM1 PUF domain R5-RFQ, the binding signal was 3.05 log2 enrichment (interaction score).

As for “GGCUAGAACUAGUGGAUCCCCCGGCGCCCGGCGGCUCGAGCCCGGGUAAGUGUAAGUAGUCUGCAUGCCGCCGGGCGCCAUGCCUGCAGGUCGACUCUAGAAAACAUG”, the binding signal was 1.39 log2 enrichment (interaction score) with PUM1 PUF domain R3-VRA and 3.4 log2 enrichment (interaction score) with PUM1 PUF domain R3-SCR.
